From PubChem BioAssay (NCI)
Compounds without any hit were thinned out: in the full panel of roughly 83,000, 20% have a hit.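 Compound tested at a single concentration for 48 hours in 96-well plates; a percent growth value below 10 was scored as active.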 Values without a mark were called inactive. The source made the active and inactive calls.

These compounds were tested on CCRF-CEM leukemia (assay: NCI-60 one-dose screen, 48 h (100 = growth as untreated, 0 = no growth, -100 = all killed)). Conditions: 100 µM.
In the case of `COc1ccc(C(=O)/C=C/c2ccc(OCc3cccc(C(F)(F)F)c3)c(OC)c2)cc1OC`, the growth is reported as 12.6%.
In the case of `CCN(Cc1ccccc1)c1ccc(/C=C2\COc3ccccc3C2=O)cc1`, the growth is reported as 15%.
Compound `CC(=O)/C=C/c1ccc(OCc2ccc(Cl)cc2)cc1` has a growth of 41.2%.

These compounds were tested on MOLT-4 leukemia in the same assay as above. Conditions: 10 µM.
`COc1ccc(C(=O)/C=C/c2ccc(OCc3cccc(C(F)(F)F)c3)c(OC)c2)cc1OC` showed a growth of 42.2%.
`CCN(Cc1ccccc1)c1ccc(/C=C2\COc3ccccc3C2=O)cc1` was tested, and the growth was 78.6%.
`COc1ccc(C(=O)/C=C/c2ccc(OCc3ccc(Cl)cc3)cc2)cc1OC` was tested, and the growth was 90.4%.
For `CC(=O)/C=C/c1ccc(OCc2ccc(C(C)(C)C)cc2)cc1`, the growth was 68.3%.
Work on `O=C(/C=C/c1cccc(Oc2ccc(Cl)cc2)c1)c1ccccc1` yielded a growth of 62.6%.
Compound `CC(=O)/C=C/c1ccc(OCc2ccc(Cl)cc2)cc1` has a growth of 92.8%.
`CC(=O)/C=C/c1ccc(N(CCO)Cc2ccc(C(C)(C)C)cc2)cc1` gave a growth of 54%.
For `CC(=O)/C=C/c1ccc(N(C)Cc2ccc(C(C)(C)C)cc2)cc1`, the growth was 62.2%.

Same assay, conditions: 100 µM
`COc1ccc(C(=O)/C=C/c2ccc(OCc3cccc(C(F)(F)F)c3)c(OC)c2)cc1OC` was tested, and the growth was -3.95% (active).
`CCN(Cc1ccccc1)c1ccc(/C=C2\COc3ccccc3C2=O)cc1` gave a growth of 10.5%.
`COc1ccc(C(=O)/C=C/c2ccc(OCc3ccc(Cl)cc3)cc2)cc1OC` showed a growth of 62.8%.
`CC(=O)/C=C/c1ccc(OCc2ccc(C(C)(C)C)cc2)cc1` was tested, and the growth was 13.1%.
In the case of `O=C(/C=C/c1cccc(Oc2ccc(Cl)cc2)c1)c1ccccc1`, the growth is reported as -2.97% (active).
`CC(=O)/C=C/c1ccc(OCc2ccc(Cl)cc2)cc1` gave a growth of 16.7%.
In the case of `CC(=O)/C=C/c1ccc(N(CCO)Cc2ccc(C(C)(C)C)cc2)cc1`, the growth is reported as -47.4% (active).
In the case of `CC(=O)/C=C/c1ccc(N(C)Cc2ccc(C(C)(C)C)cc2)cc1`, the growth is reported as -38.9% (active).
